Compounds without any hit were thinned out: in the full panel of roughly 83,000, 20% have a hit.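 Interpretation: 100, growth as untreated; towards 0, rising growth inhibition; 0, no net growth; 0 to -100, cell death. Compounds scoring below 10 were considered active.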 Active and inactive are the calls of the source.

For 14 compounds, growth results are on record in PubChem BioAssay (NCI).

The experiment has as its system MDA-MB-468 breast. In words: NCI-60 one-dose screen, 48 h (100 = growth as untreated, 0 = no growth, -100 = all killed). The settings on record: 10 µM unless noted.
For `COc1cc(NC(C)CCCNC(=O)CCC(=O)NCCCNCCCCCCCCCCNCCCNC(=O)CCC(=O)NCCCC(C)Nc2cc(OC)cc3cccnc23)c2ncccc2c1` (centres undefined), the growth was -0.701% [8 µM] (active). To `COc1cc2c3c(n(CCCCNCCCn4c5c(c6cc(OC)c(OC)cc6c4=O)C(=O)c4cc6c(cc4-5)OCO6)c(=O)c2cc1OC)-c1cc2c(cc1C3=O)OCO2` belongs 97.7% (inactive); to `CCCCc1ccc(NC(=O)N(CCCl)N=O)cc1`, 91.4% (inactive). As for `COc1ccc(OC)c(Nc2nnc(-c3ccc(O)c(OC)c3)o2)c1`, the figure is 71.7% (inactive); as for `CCCN(CCC)CCC(O)c1cc2c(c3ccccc13)CCCC2` (centres undefined), 72.2% (inactive). To `COC(=O)C(C)Oc1ccc(OC#N)cc1` (centres undefined) belongs 99% (inactive); to `N#Cc1cnc(NCCc2ccncc2)nc1-n1cnc2ccccc21`, 74.2% (inactive).

Turning to `COc1cc(/C=C/C(=O)c2ccc(NC(=O)COc3cccc4cccnc34)cc2)cc(OC)c1OC`, the growth is 75.6% (inactive). As for `CNC(=O)c1c(NC(=O)c2cccc(C(F)(F)F)c2)sc2c1CCC(=O)C2`, the figure is -28% (active). To `COc1cc(NC(=O)CSc2nc3ccc(C)cc3c(=O)n2-c2ccccc2)cc(OC)c1OC` belongs 69.8% (inactive); to `CCN(CC)CCC(CNc1c2ccc(Cl)cc2nc2ccc(OC)cc12)c1ccccc1` (centres undefined), -87.1% (active); to `COc1cc2nc(-c3ccc(C)cc3)cc(OCCCNCC3CCCO3)c2cc1OC` (centres undefined), 68.8% (inactive). To `COc1cc(C2C=C(c3ccc(Cl)cc3)N=C3SC(C)=CN32)cc(OC)c1OC` (centres undefined) belongs 80.2% (inactive); to `CCCCCCCCCCN(CCCCCCCCCC)CC(=O)c1ccc2cc(Br)c3ccccc3c2c1`, 100% (inactive).
